# Hits are enriched below; roughly 11% of the tested compounds scored in any of these assays.
# Tau fluor counter: Counterscreen qHTS for Inhibitors of Tau Fibril Formation, Fluorescence Polarization. tau K18 P301L Alexa594 fluorescence, heparin fibrillization. Potency, µM (series often up to 57.7 µM). 0.93% of 280,000 active; further: nearly all actives have a fitted effect of over 55% in size
#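 Human K18 P301L tau (15 uM unlabeled plus 0.24 uM Alexa 594-labeled, final) in 100 mM sodium acetate pH 7 was mixed with compound and 20 uM heparin and incubated 6 hr at 37 C.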
# G9a block: qHTS Assay for Inhibitors of Histone Lysine Methyltransferase G9a | Potency, µM (top dose mostly 102 µM), most hits filed as inhibitors | Histone-lysine N-methyltransferase EHMT2 (Homo sapiens), Q96KQ7 | AID 504332, 2011 | G9a H3K9 monomethylation, AlphaScreen, 2 h | 8.8% of 350,000 active; further: nearly all actives have a fitted effect of over 75% in size
# Target sequence (Q96KQ7 913-1193 limits assumed): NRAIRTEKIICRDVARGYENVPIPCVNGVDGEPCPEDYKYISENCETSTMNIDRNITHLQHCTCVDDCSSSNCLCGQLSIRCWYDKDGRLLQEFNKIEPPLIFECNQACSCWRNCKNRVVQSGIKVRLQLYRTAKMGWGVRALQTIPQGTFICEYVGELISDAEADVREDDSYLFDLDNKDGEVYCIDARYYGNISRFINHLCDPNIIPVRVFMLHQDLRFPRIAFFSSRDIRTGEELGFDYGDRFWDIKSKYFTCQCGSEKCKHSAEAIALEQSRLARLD
#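 Methyltransferase reactions run at room temperature for 2 h (20 nM enzyme, 500 nM biotin-H3K9 peptide, 20 uM SAM) after a 15 min compound preincubation; product detected by AlphaScreen beads and anti-H3K9me1 antibody.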
# Sfp inh: qHTS Assay for Inhibitors of Bacillus subtilis Sfp phosphopantetheinyl transferase (PPTase). Biochemical Sfp PPTase activity, qHTS. 4'-phosphopantetheinyl transferase ffp (Bacillus subtilis), Q9F4F7. Potency, µM, hits mostly inhibitors. 3.5% of 310,000 active. AID 1490, 2009;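 further: the enzyme is Sfp with the accession as filed and its product quenches rhodamine fluorescence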
#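 After 15 min at room temperature with compound, 15 nM Sfp received 5 uM rhodamine-CoA plus 12.5 uM BHQ-2-ybbR (50 mM Hepes pH 7.6, 10 mM MgCl2). Rate came from the fluorescence difference over 30 min, ex 525/em 598 nm.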
# Tau ThT inhib: qHTS for Inhibitors of Tau Fibril Formation, Thioflavin T Binding | Microtubule-associated protein tau (Homo sapiens), P10636 | recombinant tau K18 P301L, heparin-induced fibrillization, ThT fluorescence | Potency, µM (titrated, usually from 57.4 µM), usual class: inhibitors | 2.1% of 270,000 active; further: nearly all actives have a fitted effect of over 55% in size
# Target sequence (P10636 561-689 P618L limits assumed): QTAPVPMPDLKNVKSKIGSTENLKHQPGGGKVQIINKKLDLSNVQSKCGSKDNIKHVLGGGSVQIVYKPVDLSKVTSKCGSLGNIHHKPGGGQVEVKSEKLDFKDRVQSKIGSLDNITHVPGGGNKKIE
#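 Using a mix of unlabeled (15 uM) and Alexa 594-labeled (0.24 uM) tau K18 P301L, heparin-triggered fibrillization over 6 hr at 37 C was scored by ThT fluorescence.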
# FBPA coupling cs: qHTS Assay for Inhibitors of Fructose-1,6-bisphosphate Aldolase from Giardia Lamblia: Coupling assay counterscreen; coupling enzyme system counterscreen, AmpLite Red fluorescence; activity change, negative = inhibition, % at 58.2 µM, hits read low; 0.67% of 290,000 active; AID 2472, 2010; in the data active means activity change below about -30%
#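 Compounds tested against the coupling enzymes alone at 57.5 uM final; readout was AmpLite Red fluorescence (525/598 nm) after 20 min at RT.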
# Tau fibril FP: qHTS for Inhibitors of Tau Fibril Formation, Fluorescence Polarization | Microtubule-associated protein tau (Homo sapiens), P10636 | Potency, µM (titrated, usually from 57.7 µM), hits mostly inhibitors | 0.39% of 280,000 active | K18 P301L tau heparin fibrillization, Alexa594 FP, 6 h; further: nearly all actives have a fitted effect of over 55% in size
#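 Human tau K18 […] P301L fragment, 15 uM unlabeled plus 0.24 uM Alexa 594-labeled tau (final), with compound and 20 uM heparin in 100 mM sodium acetate pH 7; 6 hr at 37 C, then Alexa 594 FP read.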
# Numbers stand for hits; – = inactive; ? = inconclusive; · = no result shown; ! = a repeat was not active; [ ] = dose if it differs, or a comment. Unless noted, the call rests on the fitted dose curve; in most records, active means well fitted curve in the direction sought with a large enough effect; inconclusive means small, poorly fitted or top-dose-only effect, or another doubt; inactive means no such curve, though single readings can be large; an effect the other way counts as inactive or inconclusive.
SMILES,Tau fluor counter,G9a block,Sfp inh,Tau ThT inhib,FBPA coupling cs,Tau fibril FP
CCSc1nc2sc3c(c2c(=O)n1C1CCCCC1)CCN(C)C3,–,?,–,–,–,–
CCN1CCN(C(=S)c2ccc(Cl)c(Cl)c2)CC1,–,2.5µM,16µM,–,–,–
COc1ccc2[nH]c(C)c(CCNC(=S)Nc3cccc(C)c3)c2c1,15.8µM[quencher],44.7µM,–,?,–,–
N#CC1=C(Nc2ccccc2)SC=C(c2ccccc2)N=C1N1CCOCC1,–,50µM,–,?,–,–
O=C(Cc1ccc2c(c1)OCCO2)N1CCN(c2ccccc2)CC1,–,50µM,–,–,–,–
CN(C)C(=S)NC1CCS(=O)(=O)C1 (centres undefined),–,–,–,–,–,–
Cc1nn(-c2ccccc2)c(C)c1/C=N/N1CCN(Cc2ccccc2)CC1,–,17µM,–,–,–,–
CCCCn1c(=O)c(CCC(=O)OCC(=O)Nc2ccc(F)c(Cl)c2)nc2ccccc21,–,–,–,–,–,–
Cc1nn(-c2ccccc2)c2c1C(c1ccncc1)C(C#N)=C(N)O2 (centres undefined),–,16µM,?,?,–,?
CC(C)N1CCN(Cc2ccc3c(c2)Cc2ccccc2-3)CC1CCO (centres undefined),–,–[12.7 µM],–,–,–,–
Oc1ccc(C(O)CNCCCCCCNCC(O)c2ccc(O)c(O)c2)cc1O (centres undefined),·,–[12.7 µM],?,·,·,·
CCn1c(=O)c2cc(C(=O)Nc3cc(F)ccc3F)sc2c2ccccc21,–,–,·,–,·,–
CCOC(=O)c1c(N)sn(-c2ccccc2C)c1=S,–,5.6µM,18µM,?,–,?
CCN1C(=O)/C(=C\C=C2/C=CC=CN2CC)SC1=S,–,10µM,?,14µM,-31,?
Cc1ccc(C2C3=C(CC(C)(C)CC3=O)OC3=C2C(=O)CC(C)(C)C3)cc1,–,–,–,–,–,–
CC1CN(C(=S)c2cccc([N+](=O)[O-])c2)CC(C)O1 (centres undefined),–,6.3µM,50µM,–,–,–
Fc1cccc(-n2ncc3c2ncn2nc(Cc4ccccc4)nc32)c1,–,–,·,–,·,–
COc1ccc(NS(=O)(=O)c2ccc3c(c2)CCN3C(=O)CCC(=O)O)cc1Cl,–,–,·,–,·,–
CN(C)c1nc(-c2ccc3c(c2)OCO3)nc2ccccc12,·,–[0.501 µM],–,·,–,·
COc1ccc(CCNC(=S)NC(=O)c2ccccc2)cc1C,–,56.2µM,–,–,–,–
CCCNC(=O)c1ccc(Cl)cc1Cl,–,50µM,–,–,–,–
O=[N+]([O-])c1ccccc1/C=N/NC1=NCCCCC1,–,–,–,–,–,–
O=C(O)c1ccccc1NC(=O)c1cc2ccccc2oc1=O,·,50.1µM,?,·,–,·
Cc1cccc(CCNC(=O)C2CCCN(S(=O)(=O)c3ccc4c(c3)oc(=O)n4C)C2)c1 (centres undefined),–,–,·,–,·,–
Cc1ccc(NCc2ccncc2)c(Br)c1,–,·,?,–,–,–
SMILES,Tau fluor counter,G9a block,Sfp inh,Tau ThT inhib,FBPA coupling cs,Tau fibril FP
Cc1ccc(CNCc2ccc3c(c2)OCO3)cc1,·,12.6µM,–,·,–,·
CC1(C)CC(=O)C2=C(C1)N=C1c3ccccc3C(=O)C1C2c1ccc(Cl)cc1 (centres undefined),?,10µM,–,?,–,–
COCCn1c(-c2ccco2)csc1=Nc1cccnc1,–,?,20µM,?,–,–
COc1ccc(Cl)cc1NC(=O)C1CCCN(c2ncnc3onc(C)c23)C1 (centres undefined),–,–,·,–,·,–
Fc1ccc(C2CCNCC2COc2ccc3c(c2)OCO3)cc1 (centres undefined),·,50µM,–,·,–,·
O=[N+]([O-])c1ccc(Cl)c(/C=N/n2c(-c3ccncc3)n[nH]c2=S)c1,?,4µM,56µM,·,–,–
Cc1cc(/C=N/NC(=O)C(O)(c2ccccc2)c2ccccc2)c(C)n1-c1ccc(C(=O)O)cc1,–,–,–,–,–,–
CCN(CC)CCCN1C(=O)C(O)=C(C(=O)c2cc3cccc(OC)c3o2)C1c1ccncc1 (centres undefined),–,50.1µM,–,–,–,–
CCc1ccc(N=C2NC(=O)/C(=C/c3ccc(OCC(=O)O)c(OC)c3)S2)cc1,·,·,–,·,–,·
COc1ccccc1NC(=S)N(CCCN1CCOCC1)Cc1cn(C)c2ccccc12,–,?,–,–,–,–
CCOc1ccc(CCNC(=O)c2cc3cccc4c3n2CCS4)cc1,?,–,·,?,·,?
Cc1cccc(NC(=O)C(=O)C2C(=O)Nc3ccccc32)c1 (centres undefined),–,44.7µM,–,?,–,–
O=S(=O)(CCc1ccncc1)Cc1ccc2c3c(cccc13)CC2,–,50µM,–,·,–,–
COC(=O)CN1C(C(=O)c2ccccc2)=C(OC(=O)c2ccccc2)c2ccccc2S1(=O)=O,–,–,·,?,·,?
O=C(Nc1ccc(Oc2ccccc2)nc1)C1CCCCN1Cc1ccc(O)cc1 (centres undefined),·,–,–,·,·,·
c1ccc2c(c1)ncc1cccn12,–,–,–,–,–,–
CCN(C(=O)Cn1cnc2cc([N+](=O)[O-])ccc2c1=O)C1CCS(=O)(=O)C1 (centres undefined),–,–,–,–,–,–
CCN1C(=O)C2(C(C#N)=C(N)Oc3c2c(C)nn3-c2ccccc2)c2ccccc21 (centres undefined),?,?,–,15.8µM,-44.9,?
COc1ccc(-c2csc3ncnc(N4CCN(S(=O)(=O)c5ccc(C(C)=O)cc5)CC4)c23)cc1,·,–,·,·,·,·
Cc1ccccc1C(=O)OCc1cc(=O)n2nc(C(C)C)sc2n1,–,–,·,?,·,–
O=C(c1cccc([N+](=O)[O-])c1)N1CCN(c2ccc(Nc3ccccc3)nn2)CC1,–,–,·,?,·,–
O=C(c1ccccc1)c1ccc(CN2C(=O)c3ccccc3C2=O)o1,–,–,–,–,–,–
CCCCCC(=O)Nc1nc(C)c(-c2csc(Nc3ccccc3OC)n2)s1,11.2µM[quencher],?,–,?,–,?
